Test results reported in PubChem BioAssay (Tox21).
Active and inactive are the calls of the source. The call rests on the fitted dose curve; in most records, active means well fitted activation curve with a large enough effect in the repeat runs; inconclusive means weak or mixed curves; inactive means flat fitted curve, though single readings scatter.

Assay: A CellTox Green Cytotoxicity Assay to monitor cytotoxicity in HepG2 cells - 0 hour (AID 1224882); further: nearly all actives have a fitted effect of over 35% in size
Conditions: CellTox Green fluorescence; series mostly up to 76.8 µM; cytotoxicity: at the top concentration
Description: National Center for Advancing Translational Sciences [NCATS]
NIH Chemical Genomics Center [NCGC]
U.S. Environmental Protection Agency [EPA]
National Institutes of Environmental Health Sciences [NIEHS]
National Toxicology Program [NTP]
Cell-based models are critical for drug discovery. Determining the natural cytotoxic effects resulting from test compounds is an essential research activity. A CellTox Green Cytotoxicity Assay to monitor cytotoxicity in real time of continues cell culture during 40 hours of the compound treatment was used to screen Tox21 10K library compounds in HepG2 cells. CellTox Green Cytotoxicity Assay is a nonlytic, homogeneous, biofluorescent method to measure cytotoxicity in cell culture after experimental manipulation. The assay system uses a proprietary asymmetric cyanine dye that is excluded from viable cells but preferentially stains the dead cell's DNA. […] Viable cells produce no appreciable increases in fluorescence. Therefore, the fluorescence signal produced by the binding interaction with dead cell DNA is proportional to cytotoxicity.
The mixture of HepG2 cell suspension and reagents were dispensed at 600cells/6 ul/well in 1536-well tissue culture treated black solid bottom plates using a Multidrop dispenser. After the assay plates were incubated at a 37 C/5% CO2 incubator for 5 hours, 23 nL of compounds dissolved in DMSO, positive and negative controls was transferred to the assay plate by a pintool work station. The plates were incubated at 37 C for 40 hours. The fluorescence intensity were measured at 0h, 8h, 16h, 24h, 32h and 40h time points using ViewLux plate reader during compound treatment.
On the % scale 0 is the no-effect control and ±100 the full control effect.

Row | SMILES | cytotoxicity
1 | CC1c2ccccc2CN1NC(=O)c1ccc(Cl)c(S(N)(=O)=O)c1 (stereo not given) | -1.99% [at 35.3 µM] (inactive)
2 | OCCN1CCOCC1 | -3.61% (inactive)
3 | CC(CO)(CO)CO | 1.16% (inactive)
4 | CN(C)C(C)(C)CO | -5.79% (inactive)
5 | CN(C)CCN(C)CCO | 0.591% (inactive)
6 | c1ccc2c(CC3=NCCN3)cccc2c1 | -13.3% [at 35.3 µM] (inactive)
7 | O=C(Cl)c1ccccc1[N+](=O)[O-] | -2.84% (inactive)
8 | CCCCCCCCCCCCCCCCCCOCCO | -0.0743% [at 15.8 µM] (inactive)
9 | C=C(C)c1cccc(C(C)(C)N=C=O)c1 | -0.334% (inactive)
10 | CCOCCOCC | -0.788% (inactive)
11 | CCCC(=O)Nc1ccc(OCC(O)CNC(C)C)c(C(C)=O)c1 (stereo not given) | -0.801% [at 35.3 µM] (inactive)
12 | CC1OCCC1=O (stereo not given) | 3.63% (inactive)
13 | CCCC(CC)c1ccccc1 (stereo not given) | 11.5% (inactive)
14 | O=C(O)CONC(=O)c1ccccc1 | 2.87% (inactive)
15 | CC1(C)Cc2cccc(N)c2O1 | 0.434% (inactive)
16 | [O-][n+]1cccc(/C(Cl)=N/OC[C@@H](O)CN2CCCCC2)c1 | 7.2% [at 35.3 µM] (inactive)
17 | Cn1nnc2c(C(N)=O)ncn2c1=O | 17.9% [at 35.3 µM] (inactive)
18 | CCCCOC(=O)[C@H](C)O | 1.2% (inactive)
19 | O=C1CCC(=O)N1Cl | -4.73% (inactive)
20 | O=C1NC(c2ccccc2)(c2ccccc2)C(=O)N1COP(=O)(O)O | 1.41% [at 35.3 µM] (inactive)

Row | SMILES | cytotoxicity
21 | Cc1cccc(Cl)c1 | -1.09% (inactive)
22 | O=C1OCCO1 | -1.03% (inactive)
23 | C=CC(=O)CCCCC | -8.41% (inactive)
24 | CC(C)Cn1cnc2c1c(=O)n(C)c(=O)n2C | 2.06% [at 35.3 µM] (inactive)
25 | CCC(=O)CC | 4.9% (inactive)
26 | CCOc1cccc(N)c1 | -1.51% (inactive)
27 | COC(=O)CCCCC(=O)O | -8.83% (inactive)
28 | CCC(C)C(=O)OCCc1ccccc1 (stereo not given) | 0.158% (inactive)
29 | Cc1ccc(C(=O)O)cc1[N+](=O)[O-] | 0.0939% (inactive)
30 | CCCCCCC1(C)CCC(=O)O1 (stereo not given) | -2.16% (inactive)
31 | CC(C)NCC(O)c1ccc2ccccc2c1 (stereo not given) | -6.74% [at 35.3 µM] (inactive)
32 | CC1CCc2c(N3CCC(O)CC3)c(F)cc3c(=O)c(C(=O)O)cn1c23 (stereo not given) | 1.94% [at 35.3 µM] (inactive)
33 | C=Cc1ccc(C(C)(C)C)cc1 | 7.72% (inactive)
34 | CC(=O)CCC1=C(C)CCCC1(C)C | -0.567% (inactive)
35 | CC1=NN(c2ccc(S(=O)(=O)O)cc2)C(=O)C1 | 4.2% (inactive)
36 | N[C@@H](Cc1ccc(O)cc1)C(=O)O | 1.32% [at 6.97 µM] (inactive)
37 | CC(=O)OC1CCCCC1C(C)(C)C (stereo not given) | -7.95% (inactive)
38 | CCOC(=O)CC1(C)OCC(C)O1 (stereo not given) | 0.923% (inactive)
39 | CCCCCCCCCCOC(C)=O | 3.38% (inactive)
40 | C[C@H]1[C@@H](c2ccccc2)NC(=O)N1C | 2.93% (inactive)
